In PubChem BioAssay:
A number with no mark means an inactive call. The source made the active and inactive calls.

test: fission yeast growth modulation, primary screen, strain 972, OD600, 24 h, no modulator (AID 1090);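 note: basal condition with compound alone and no growth modifier present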; settings: S. pombe 972 growth, higher = more signal, called active from +8 up or from −8 down
Note: test concentration not given here.

In order of falling z-score:
1. CC=CC(O)C1C=CC2C(=O)N(C)C(=O)C2N1N(c1ccccc1)c1ccccc1 (configuration not stated)  1.91
2. CC(c1ccccc1)C(O)C1C=CC2C(=O)N(c3ccccc3)C(=O)C2N1Nc1ccccc1 (configuration not stated)  1.23
3. O=C1NC(=O)C2C1C=CC(C(O)C1CC=CCC1)N2Nc1ccccn1 (configuration not stated)  0.869
4. O=C1OCCC=C[C@H]2OC34C=CCN(Cn5nnc6ccccc65)C(=O)[C@H]3N(CCO)C(=O)[C@@H]4C12 (some centres not stated)  0.785
5. O=C1C[C@@](C(=O)NCc2ccccc2)(c2ccc([N+](=O)[O-])cc2)[C@@H](c2ccc(CO)cc2)N1CC12CC3CC(CC(C3)C1)C2  0.639
6. CCOC(=O)C1=CCC(c2ccc(F)cc2)N(S(=O)(=O)c2ccc(C)cc2)C1 (configuration not stated)  0.639
7. COc1ccc([Si](C)(C)[C@@H]2[C@@H](CC(=O)N3Cc4ccccc4C[C@H]3CO)O[C@]3(C(=O)N(Cc4cccc(N5CCC5=O)c4)c4ccccc43)[C@H]2C)cc1  0.589
8. CC(C)(C)OC(=O)CC[C@]1(C(=O)NCCN2CCOCC2)COC(c2ccc(OCCCO)cc2)=N1  0.41
9. COc1ccc(C(=O)Nc2ccc(CN3C(=O)[C@]4(O[C@H](CC(=O)N5CCC[C@H]5CO)[C@@H]([Si](C)(C)c5ccc(OC)cc5)[C@@H]4C)c4ccccc43)cc2)cc1  0.173
10. COc1ccc(-c2cc3c(c(Cc4ccccc4)n2)[Si](C(C)C)(C(C)C)OC3)cn1  -0.27
11. NCCCCCNC(=O)[C@H]1C[C@H]2C(=O)N3CCC[C@H]3C(=O)N2[C@H]1c1ccc(O)cc1  -0.283
12. CC(C)[Si](C#CCCCC#N)(O[C@H](c1ccccc1)c1cn(Cc2cccc(Cl)c2)nn1)C(C)C  -0.483
13. CC(C)(C)OC(=O)CC[C@@]1(C(=O)N2CCCCC2)N=C(c2ccc(OCCCO)cc2)O[C@@H]1c1ccccc1  -0.76
14. COCCCNC(=O)[C@@]1(Cc2ccccc2CN=[N+]=[N-])N=C(c2ccc(OCCCO)cc2)O[C@H]1c1ccccc1CN=[N+]=[N-]  -1.07
15. [N-]=[N+]=Nc1ccccc1C[C@]1(C(=O)N2CCCCC2)COC(c2ccc(OCCCO)cc2)=N1  -1.72
16. C=C(CCCC)C(=O)CC[C@H](OC(=O)c1cccnc1)c1ccc(OCCO)cc1  -3.48

test: S. cerevisiae growth modulation with rapamycin, primary screen, strain BY4716, OD600, 96 h (AID 1091); settings: higher = more signal, called active from +8 up or from −8 down

In order of rising z-score:
1. CC(C)[Si](C#CCCCC#N)(O[C@H](c1ccccc1)c1cn(Cc2cccc(Cl)c2)nn1)C(C)C  -3.21
2. O[C@@H](Cc1ccccc1)[C@@H](/C=C/C1CC1)NCc1cccc(Cl)c1  -2.31
3. CC(C)[Si](C#CCCCC#N)(Oc1ccccc1Br)C(C)C  -1.96
4. COC(=O)c1c(CC[C@@H](CO)NC(=O)NCCc2c[nH]c3ccccc23)oc(C(=O)Cc2ccccc2)c1C(=O)OC  -1.62
5. COc1cc(CO)cc(I)c1O[C@H]1C=C(C(=O)NCCO)C[C@@H](N(C(=O)c2cc3ccccc3oc2=O)C2CCCCCC2)[C@@H]1O  -1.26
6. COc1ccc(CCNC(=O)[C@@]2(C)c3ccccc3C(=O)N(c3ccc(C)cn3)[C@H]2c2ccc(CO)cc2)cc1  -1.17
7. CC(C)(C)OC(=O)CC[C@@]1(C(=O)N2CCCCC2)N=C(c2ccc(OCCCO)cc2)O[C@@H]1c1ccccc1  -0.95
8. COCCCNC(=O)[C@@H]1c2ccccc2C(=O)N(Cc2ccccc2OC)[C@H]1c1ccc(CO)cc1  -0.921
9. CCCC=C(CCC)[C@@H](NS(=O)(=O)c1ccc(Cl)cc1)c1ccc(C(=O)OC)cc1  -0.825
10. CC[C@@H]1C=C(C(=O)O)[C@H](c2ccc(C)cc2)N1S(=O)(=O)c1ccc(C)cc1  -0.564
11. COc1ccc(C(=O)Nc2ccc(CN3C(=O)[C@]4(O[C@H](CC(=O)N5CCC[C@H]5CO)[C@@H]([Si](C)(C)c5ccc(OC)cc5)[C@@H]4C)c4ccccc43)cc2)cc1  -0.539
12. NCCCCCNC(=O)[C@H]1C[C@H]2C(=O)N3CCC[C@H]3C(=O)N2[C@H]1c1ccc(O)cc1  -0.507
13. O=C1OCCC=C[C@H]2OC34C=CCN(Cn5nnc6ccccc65)C(=O)[C@H]3N(CCO)C(=O)[C@@H]4C12 (some centres not stated)  -0.422
14. CC(C)(C)OC(=O)CC[C@]1(C(=O)NCCN2CCOCC2)COC(c2ccc(OCCCO)cc2)=N1  -0.342
15. C#CCNCc1ccccc1  -0.157
16. C=CCC(OC(C)=O)[C@@H]1[C@@H](N(Cc2ccc(-c3cccc(C(F)(F)F)c3)o2)C(=O)c2cccc3ccccc23)c2cc(OCCCO)ccc2N1C(=O)Cc1ccc2ccccc2c1 (some centres not stated)  0.133
17. C=CCC(OC(C)=O)[C@@H]1[C@@H](N(Cc2ccc(-c3ccccc3)cc2)C(=O)Cc2ccc(F)cc2)c2cc(OCCCO)ccc2N1C(=O)c1ccc2ccccc2c1 (some centres not stated)  0.14
18. CCC(CC)C(O)C1C=CC2C(=O)N(c3ccccc3)C(=O)C2N1Nc1ccccc1 (configuration not stated)  0.204
19. CC(c1ccccc1)C(O)C1C=CC2C(=O)N(C)C(=O)C2N1NC(=O)OC(C)(C)C (configuration not stated)  0.299
20. CCCCCCCCCCC(O)C1C=CC2C(=O)NC(=O)C2N1Nc1ccc(Cl)cc1Cl (configuration not stated)  0.309
21. C=C(CCCC)C(=O)CC[C@H](OC(=O)c1cccnc1)c1ccc(OCCO)cc1  0.364
22. CC(c1ccccc1)C(O)C1C=CC2C(=O)N(c3ccccc3)C(=O)C2N1Nc1ccccc1 (configuration not stated)  0.442
23. O=C1NC(=O)C2C1C=CC(C(O)C1CC=CCC1)N2Nc1ccccn1 (configuration not stated)  0.728
24. CC=CC(O)C1C=CC2C(=O)N(C)C(=O)C2N1N(c1ccccc1)c1ccccc1 (configuration not stated)  1.29
25. COCCCNC(=O)[C@@]1(CCS(=O)(=O)c2ccccc2)N=C(c2ccc(OCCCO)cc2)O[C@H]1c1ccccc1N=[N+]=[N-]  1.36
26. COc1ccc(-c2cc3c(c(Cc4ccccc4)n2)[Si](C(C)C)(C(C)C)OC3)cn1  1.41
27. [N-]=[N+]=NCc1ccccc1[C@@H]1OC(c2ccc(OCCCO)cc2)=N[C@]1(CCS(=O)(=O)c1ccccc1)C(=O)N1CCCCC1  1.44
28. COc1ccc([Si](C)(C)[C@@H]2[C@@H](CC(=O)N3Cc4ccccc4C[C@H]3CO)O[C@]3(C(=O)N(Cc4cccc(N5CCC5=O)c4)c4ccccc43)[C@H]2C)cc1  1.59
29. CCOC(=O)C1=CCC(c2ccc(F)cc2)N(S(=O)(=O)c2ccc(C)cc2)C1 (configuration not stated)  1.68
30. COC(=O)[C@@]1(Cc2ccccc2)[C@H]2c3cc(C(=O)N4CCCC4)n(Cc4ccc(O)c(OC)c4)c3C[C@H]2CN1C(=O)c1ccccc1  2.06
31. C=CCOC(=O)[C@H]1[C@@H]2C(=O)O[C@@H](c3ccccc3)[C@@H](c3ccccc3)N2[C@@H](c2ccc(OCCOC(=O)[C@@H]3C[C@@H]4C(=O)N5CCC[C@H]5C(=O)N4[C@@H]3c3cccc(OCCO)c3)cc2)[C@]12C(=O)Nc1ccc(I)cc12  2.23
32. CC(=O)NCCCC[C@@H]1NC(=O)[C@H]2C[C@@H](C(=O)O)[C@@H](c3ccc(O)cc3)N2C1=O  2.72

For COc1ccc([Si](C)(C)[C@@H]2[C@@H](CCn3cc(CCO)nn3)O[C@]3(C(=O)N(Cc4cccc(N5C(=O)c6cccc7cccc5c67)c4)c4ccccc43)[C@H]2C)cc1, the z-score was 20.9 (active).
For COCCCNC(=O)[C@@]1(Cc2ccccc2CN=[N+]=[N-])N=C(c2ccc(OCCCO)cc2)O[C@H]1c1ccccc1CN=[N+]=[N-], the z-score was 26.7 (active).
With [N-]=[N+]=Nc1ccccc1C[C@]1(C(=O)N2CCCCC2)COC(c2ccc(OCCCO)cc2)=N1 the z-score was 32.7 (active).
In the case of O=C1C[C@@](C(=O)NCc2ccccc2)(c2ccc([N+](=O)[O-])cc2)[C@@H](c2ccc(CO)cc2)N1CC12CC3CC(CC(C3)C1)C2, the z-score is reported as 8.2 (active).
